From PubChem
Sampled rows, rich in hits. Any-hit rate of the full collection: about 9%.
PLK1 PBD block: blocks phosphopeptide binding to human PLK1 polo-box domain; Potency, µM, usual class: inhibitors; actives 2.8% (n = 360,000); Plk1 PBD binding of FITC phosphopeptide, fluorescence polarization; P53350; AID 720504; further: series mostly up to about 57 µM; nearly all actives have a fitted effect of over 65% in size
Target sequence (P53350 whole entry, looked up, the tested form may be a part): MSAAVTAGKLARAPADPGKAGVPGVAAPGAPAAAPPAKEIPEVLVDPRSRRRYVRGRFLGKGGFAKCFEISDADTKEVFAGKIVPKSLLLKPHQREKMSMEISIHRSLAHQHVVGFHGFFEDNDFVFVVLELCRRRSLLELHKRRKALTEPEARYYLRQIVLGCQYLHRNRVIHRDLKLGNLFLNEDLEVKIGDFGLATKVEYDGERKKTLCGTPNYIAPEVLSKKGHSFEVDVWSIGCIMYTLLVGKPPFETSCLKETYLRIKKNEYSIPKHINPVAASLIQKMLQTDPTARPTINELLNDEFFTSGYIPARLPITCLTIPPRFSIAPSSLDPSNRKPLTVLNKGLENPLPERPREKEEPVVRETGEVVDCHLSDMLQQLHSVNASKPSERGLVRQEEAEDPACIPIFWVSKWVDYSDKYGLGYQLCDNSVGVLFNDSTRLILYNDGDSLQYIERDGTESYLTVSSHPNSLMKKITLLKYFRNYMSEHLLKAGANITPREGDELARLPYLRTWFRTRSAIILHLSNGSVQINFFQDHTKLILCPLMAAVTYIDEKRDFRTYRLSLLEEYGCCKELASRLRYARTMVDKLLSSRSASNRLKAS
BAZ2B inh: inhibitors of human BAZ2B bromodomain; actives 4.4% (n = 360,000); AlphaScreen BAZ2B-H3K14Ac peptide displacement; Potency, µM (doses to about 114 µM), most hits filed as inhibitors; Q9UIF8; further: nearly all actives have a fitted effect of over 60% in size
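Protein-peptide AlphaScreen: BAZ2B 50 nM, b-H3K14Ac 50 nM, 1x PBS pH 7.4 + 0.01% Tween-20. Preincubation 30 min RT; cpd 30 min RT (top 110 uM); beads 20 min RT, light-protected.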
JMJD2A Tudor: blocks the human JMJD2A Tudor domain; O75164; actives 4.4% (n = 390,000); AlphaScreen JMJD2A-Tudor / H3K4me3 peptide binding; Potency, µM (titrated, usually from 114 µM), hits mostly inhibitors; AID 504339; further: nearly all actives have a fitted effect of over 50% in size
12-LOX inh: ALOX12 (human) lipoxygenase inhibition; P18054; purified 12hLO, xylenol orange hydroperoxide absorbance; Potency, µM (series often up to 108 µM), most hits filed as inhibitors; actives 1.1% (n = 580,000); AID 1671190
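Hydroperoxide product was detected by ferrous iron/xylenol orange as the 573 to 405 nm absorbance ratio. Arachidonic acid at 40 uM (final) was turned over for 30 min at room temperature by 150 nM human 12hLO, pH 7.0 Hepes buffer, after 15 min compound preincubation.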
HP1b chromo inh: HP1-beta chromodomain-methylated histone interaction inhibition; P83916; AlphaScreen HP1-beta / biotin-H3K9me3 peptide binding; Potency, µM (series often up to 114 µM), usual class: inhibitors; actives 0.56% (n = 390,000); further: nearly all actives have a fitted effect of over 70% in size
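AlphaScreen: HP1-beta (50 nM) preformed 30 min with biotin-H3(1-18)K9me3 peptide (50 nM) in PBS pH 7.4, 0.01% Tween-20. Compound added for 30 min at RT, then streptavidin donor/nickel chelate acceptor beads (10 ug/mL) for 30 min.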
G9a inh: blocks human histone lysine methyltransferase G9a. G9a H3K9 monomethylation, AlphaScreen, 2 h. Potency, µM (highest dose often 102 µM), actives largely listed as inhibitors. actives 8.8% (n = 350,000); further: nearly all actives have a fitted effect of over 75% in size
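Step 1: enzyme (final 20 nM) with compound, 15 min RT. Step 2: substrate peptide 500 nM and SAM 20 uM, 2 h RT. Step 3: anti-H3K9me1 antibody and AlphaScreen beads, 10 min, then plate read.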
Large screens that a line does not name were inactive. The call rests on the fitted dose curve; in most records, active means well fitted curve in the direction sought with a large enough effect; inconclusive means small, poorly fitted or top-dose-only effect, or another doubt; inactive means no such curve, though single readings can be large; an effect the other way counts as inactive or inconclusive.

CC1CC(C)CN(CCOc2ccccc2-c2ccccc2)C1 (stereo not drawn)	JMJD2A Tudor 12.6µM, 12-LOX inh inconclusive, G9a inh inconclusive
CC(C(=O)Nc1ccccc1C(=O)N1CCOCC1)N(c1ccc(Cl)cc1)S(C)(=O)=O (stereo not drawn)	PLK1 PBD block 3µM, JMJD2A Tudor 11µM, HP1b chromo inh inconclusive
COc1c(O)cc2c(c1O)[C@@H]1O[C@H](CO)[C@@H](O)[C@H](O)[C@H]1OC2=O	none
CC(C)NC(=O)C1CCN(Cc2nc(-c3ccccc3)no2)CC1	none (no result: PLK1 PBD block, BAZ2B inh, JMJD2A Tudor, HP1b chromo inh, G9a inh)
CCC(C)N(C(=O)Cn1c(Cl)nc2c1c(=O)n(C)c(=O)n2C)C1CCS(=O)(=O)C1 (stereo not drawn)	none (no result: G9a inh)
Cc1ccccc1NC(=S)NCCc1c[nH]c2ccccc12	BAZ2B inh inconclusive, 12-LOX inh inconclusive
Cc1c(/C=C/C(=O)c2ccccc2)cnn1C	BAZ2B inh inconclusive
N#C/C(=C/c1ccc(CNC(=O)C(=O)Nc2cc(Cl)cc(Cl)c2)o1)C(=O)NCc1cccnc1	none
CCOc1cc(/C=C2/C(=O)ON=C2C)ccc1OCc1ccccc1F	PLK1 PBD block 0.844µM, BAZ2B inh inconclusive, JMJD2A Tudor inconclusive, 12-LOX inh inconclusive, G9a inh inconclusive
COC/C=C/C1=CC2=CC(=O)C(C)(OC(=O)c3cnc4ccccc4n3)C(=O)C2=CN1C1CCCCC1 (stereo not drawn)	BAZ2B inh inconclusive, G9a inh 40µM (no result: PLK1 PBD block, JMJD2A Tudor, 12-LOX inh, HP1b chromo inh)
Cn1c(=O)c2c(nc(NNC(=O)C(F)(F)F)n2C)n(C)c1=O	BAZ2B inh inconclusive, JMJD2A Tudor inconclusive, 12-LOX inh inconclusive, G9a inh 6.3µM
Cc1ccc(C(C[N+](=O)[O-])c2c(N)n(C)c(=O)n(C)c2=O)cc1 (stereo not drawn)	G9a inh inconclusive
O=C(CC1C(=O)NCCN1Cc1ccccc1C(F)(F)F)NC1CCC1 (stereo not drawn)	none (no result: G9a inh)
CC1(C)CC(=O)C2=C(C1)NC1=C(C(=O)c3ccccc31)C2c1ccccc1 (stereo not drawn)	BAZ2B inh 32µM, JMJD2A Tudor 40µM, 12-LOX inh inconclusive, HP1b chromo inh 50µM, G9a inh 20µM
CC(C)Oc1cccc(C(=O)NC(=S)Nc2cccc(C(F)(F)F)c2)c1	12-LOX inh inconclusive (no result: G9a inh)
O=C(C1=C(c2ccccc2)C(=O)c2ccccc2C1=O)c1ccccc1	BAZ2B inh 13µM, JMJD2A Tudor 22µM, HP1b chromo inh inconclusive, G9a inh 35µM
COc1ccc(N2CCN(C(=O)COC(=O)CNC(=O)c3ccc(C)cc3)CC2)cc1	G9a inh 39.8µM
CCOc1ccc(S(=O)(=O)N2CCN(C(=O)CN3C(=O)NC4(CCCC4)C3=O)CC2)cc1	12-LOX inh inconclusive, G9a inh 32µM
CCC1=NN(S(=O)(=O)c2ccc(C)cc2)C(O)(C(F)(F)F)C1 (stereo not drawn)	G9a inh 40µM
CSCC[C@H](NC(=O)C1CCN(C(=O)[C@@H](N)Cc2ccccc2)CC1)C(=O)O	G9a inh inconclusive
COc1ccccc1CN1CCN(Cc2ccc3ccccc3c2)CC1	BAZ2B inh 22µM, JMJD2A Tudor 8.9µM, 12-LOX inh inconclusive, HP1b chromo inh inconclusive, G9a inh 7.9µM
CCOC(=O)c1cc2c(N)c(C(=O)c3cc(C#N)c(SC)nc3C)sc2nc1C	G9a inh 44.7µM
O=C(NCc1nnnn1-c1cccc(F)c1)c1ccc(S(=O)(=O)N2CCOCC2)cc1	none
COc1ccc(-c2noc(CC(=O)N(C)c3ccccc3F)n2)cc1	none (no result: PLK1 PBD block)
Cc1ccc(CN2CCSc3ccc(C(=O)Nc4ccc(Cl)cc4)cc32)cc1	12-LOX inh inconclusive (no result: PLK1 PBD block)
O=C(NC1CCCCC1)Sc1ccc(Cl)cc1	PLK1 PBD block 2.7µM, G9a inh inconclusive
FC(F)Sc1ccc(NC(=S)NCCC2=CCCCC2)cc1	12-LOX inh 18µM (no result: PLK1 PBD block, BAZ2B inh, JMJD2A Tudor, HP1b chromo inh, G9a inh)
COc1ccccc1CC(=O)Nc1nc(-c2ccc(F)c(F)c2)cs1	none
CC(C)OC(=O)CNc1n[nH]c(=S)[nH]c1=O	JMJD2A Tudor 79µM, G9a inh 25µM
CCOC(=O)C1CCN(Cc2ccc(F)c(Br)c2)CC1	BAZ2B inh 50.1µM, JMJD2A Tudor 3.16µM, 12-LOX inh inconclusive, G9a inh inconclusive
O=C(Nc1cccc(S(=O)(=O)NC2=NCCC2)c1)c1cc(Cl)ccc1[N+](=O)[O-]	G9a inh 50µM (no result: 12-LOX inh)
O=C(NCc1ccc(F)cc1)C1CC(=O)N(CCc2ccccc2)C1 (stereo not drawn)	none
COC(=O)c1cc(OC)c(OC)cc1NC(=O)CCN1C(=O)C2CCCCC2C1=O (stereo not drawn)	none (no result: BAZ2B inh, JMJD2A Tudor, HP1b chromo inh, G9a inh)
O=C(C(O)c1ccc(Br)cc1)N1CCC(Nc2ccc3[nH]ncc3c2)CC1 (stereo not drawn)	none (no result: BAZ2B inh, JMJD2A Tudor, HP1b chromo inh, G9a inh)
COCC(=O)N(C)Cc1ccc(F)cc1	none (no result: PLK1 PBD block, BAZ2B inh, JMJD2A Tudor, HP1b chromo inh, G9a inh)
Cn1cc(C(c2ccccn2)c2cn(C)c3ccccc23)c2ccccc21	BAZ2B inh 35µM, JMJD2A Tudor 22µM, 12-LOX inh inconclusive, HP1b chromo inh inconclusive
Cc1ccc(C(=O)OCC(=O)Nc2ccccc2Cl)c(O)c1	PLK1 PBD block 9.47µM (no result: G9a inh)
Cc1ccc(CN2CCSc3ccc(C(=O)N4CCN(c5ccccc5)CC4)cc32)cc1	JMJD2A Tudor inconclusive, G9a inh 18µM (no result: PLK1 PBD block)
Cn1nccc1CN1CCC(n2cc[nH]c2=O)CC1	none (no result: PLK1 PBD block, BAZ2B inh, JMJD2A Tudor, HP1b chromo inh, G9a inh)
COc1ccc2c(COC(=O)CC3Sc4ccccc4NC3=O)cc(=O)oc2c1 (stereo not drawn)	12-LOX inh inconclusive
COC(=O)c1nc(NC(C)=O)n[nH]1	G9a inh 15.8µM (no result: PLK1 PBD block, JMJD2A Tudor, 12-LOX inh, HP1b chromo inh)
CC(C)C(C)NC(=O)CSc1ccc(S(=O)(=O)N2CCOCC2)cn1 (stereo not drawn)	none
COc1cc(C(=S)N2CCOCC2)cc(OC)c1OC(=O)c1ccccc1Cl	PLK1 PBD block inconclusive (no result: BAZ2B inh, JMJD2A Tudor, HP1b chromo inh, G9a inh)
O=C1c2ccccc2C(=O)C1c1ccnc2ccccc12	JMJD2A Tudor 79µM
C=CCOc1cccc(C(=O)N2CCC(CCC(=O)NC3CC3)CC2)c1	none
CC(C)C(Cl)=NOC(=O)Nc1ccc(F)cc1	PLK1 PBD block 13µM, 12-LOX inh inconclusive (no result: BAZ2B inh, G9a inh)
COc1ccc(CNC(=O)c2ccc3c(c2)N(C)CCS3)cc1	none
CCOc1ccccc1CNc1ccc(O)cc1	PLK1 PBD block inconclusive, BAZ2B inh 35µM, JMJD2A Tudor 56µM, 12-LOX inh inconclusive, HP1b chromo inh inconclusive
CCOC(=O)C1(CCCc2ccccc2)CCN(Cc2cnc(C)s2)CC1	none
CCOC(=O)c1c(NC(=S)NCC2CCCO2)sc(C)c1C (stereo not drawn)	PLK1 PBD block 12µM, JMJD2A Tudor inconclusive, 12-LOX inh inconclusive, HP1b chromo inh inconclusive, G9a inh 4.5µM (no result: BAZ2B inh)
N#Cc1c(Cl)nc(SCc2ccccc2)nc1-c1ccccc1	BAZ2B inh 79µM (no result: PLK1 PBD block, JMJD2A Tudor, 12-LOX inh, HP1b chromo inh, G9a inh)
